# Records with an inconclusive call do not appear. A call without a number means that no potency is given here. Activity calls are given as the source filed them. Unless noted, the call rests on the fitted dose curve; in most records, active means well fitted curve in the direction sought with a large enough effect; inconclusive means small, poorly fitted or top-dose-only effect, or another doubt; inactive means no such curve, though single readings can be large; an effect the other way counts as inactive or inconclusive.
# Key:
# [1] = target: Muscarinic acetylcholine receptor M1 (Rattus norvegicus) (UniProt P08482); test: qHTS Assay for Antagonists of Acetylcholine Muscarinic M1 Receptor: Kinetic Measurement of Intracellular Calcium Response (AID 943); conditions: M1-expressing cells, kinetic intracellular calcium fluorescence; series mostly up to 35.3 µM; further: nearly all actives have a fitted effect of over 75% in size; further: potency means the concentration at half of the fitted maximal effect
# Outline: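 Intracellular calcium flux, recorded with Fluo-4 in a kinetic plate reader, served as signal; the response to carbachol at EC80 (100 nM final) was taken as maximal over minimal fluorescence after a 10 min compound pre-incubation in rat M1-CHO cells.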
# [2] = target: Muscarinic acetylcholine receptor M1 (Rattus norvegicus) (UniProt P08482); test: qHTS Assay for Antagonists of Acetylcholine Muscarinic M1 Receptor: Measurement of IP-One Response (AID 944); conditions: CHO-M1 cells, IP-One HTRF, antagonist mode; series mostly up to 46.1 µM; further: nearly all actives have a fitted effect of over 75% in size
# Outline: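 Steps: plate transfected CHO-M1 cells overnight; add test compound, 10 min; add carbachol (200 nM, EC80) in stimulation buffer with LiCl; incubate 30 min; add labelled IP1 tracer and anti-IP1 antibody in lysis buffer; read HTRF after 10 min.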
# [3] = target: Pyruvate kinase (Leishmania mexicana) (UniProt Q27686); test: qHTS Validation Assay for Inhibitors of Leishmania Mexicana Pyruvate Kinase (AID 945); conditions: purified L. mexicana pyruvate kinase, enzyme activity, E451W mutant enzyme; series mostly up to 57.5 µM
# Outline: (§1)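 Eight-point qHTS titrations in triplicate, data normalized to DMSO neutral control. Reaction: 0.2 nM LmPYK E451W mutant, 0.5 mM PEP, 0.1 mM ADP, 7 mM MgCl2, pH 7.2, one hour at room temperature; luminescent ATP detection.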
# [4] = target: Pyruvate kinase PKM (Homo sapiens) (UniProt P14618); test: qHTS Assay for Activators of Human Muscle Pyruvate Kinase (AID 954; active means well fitted curve in the direction sought with a large enough effect, not every such curve was filed as active); conditions: purified human muscle pyruvate kinase, luciferase-coupled luminescence, 1 h; series mostly up to 57.5 µM
# Outline: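 Reaction: 0.1 nM purified PKM2 with 0.5 mM phosphoenolpyruvate and 0.1 mM ADP, room temperature, 1 h. Readout: luciferase-based ATP luminescence after stop reagent. Activators judged against a 0.3 nM enzyme column.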
# [5] = qHTS Assay for Identification of Small Molecule Agonists for Thrombopoietin (TPO) Signaling Pathway (AID 917); conditions: TPO signaling pathway reporter cells, agonist qHTS, stimulated with TPO at its EC50; series mostly up to 38.5 µM
# Outline: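 IL-3-dependent murine pro-B Ba/F3 cells, stably transfected with human TPO receptor and GpIIb-promoter luciferase, are incubated 24 hrs at 37 C with test compound and 26 pM TPO; luciferase signal is read after 10 min at room temperature.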
# [6] = target: Pyruvate kinase (Leishmania mexicana) (UniProt Q27686); test: qHTS Validation Assay for Activators of Leishmania Mexicana Pyruvate Kinase (AID 959); conditions: purified L. mexicana pyruvate kinase, enzyme activity; series mostly up to 57.5 µM
# Outline: as §1
# [7] = qHTS Assay for Identification of Small Molecule Antagonists for Thrombopoietin (TPO) Signaling Pathway (AID 918); conditions: TPO-dependent cell signaling reporter, antagonist mode; further: potency means the concentration at half of the fitted maximal effect; nearly all actives have a fitted effect of over 60% in size
# Outline: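 First, Ba/F3 reporter cells expressing human TPO receptor were held overnight without IL-3. Next, compound and 26 pM TPO were added. After 24 hrs incubation at 37 C, luciferase luminescence under the Glycoprotein IIb promoter was recorded.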
# Sequence of Pyruvate kinase (Leishmania mexicana) (Q27686 2-499 E452W): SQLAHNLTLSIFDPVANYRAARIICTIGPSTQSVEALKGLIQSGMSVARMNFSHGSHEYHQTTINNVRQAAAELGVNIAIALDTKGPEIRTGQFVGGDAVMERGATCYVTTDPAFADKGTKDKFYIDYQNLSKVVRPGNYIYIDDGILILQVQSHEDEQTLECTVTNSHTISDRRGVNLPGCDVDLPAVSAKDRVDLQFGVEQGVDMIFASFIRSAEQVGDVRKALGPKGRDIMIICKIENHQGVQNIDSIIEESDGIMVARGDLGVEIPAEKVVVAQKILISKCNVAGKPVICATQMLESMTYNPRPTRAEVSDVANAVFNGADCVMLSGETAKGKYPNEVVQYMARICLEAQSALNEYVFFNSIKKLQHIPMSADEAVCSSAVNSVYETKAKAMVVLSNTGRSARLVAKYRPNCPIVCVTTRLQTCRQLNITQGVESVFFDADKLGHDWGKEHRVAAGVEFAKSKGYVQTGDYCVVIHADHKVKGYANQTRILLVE
# Sequence of Muscarinic acetylcholine receptor M1 (Rattus norvegicus) (P08482 whole entry, looked up): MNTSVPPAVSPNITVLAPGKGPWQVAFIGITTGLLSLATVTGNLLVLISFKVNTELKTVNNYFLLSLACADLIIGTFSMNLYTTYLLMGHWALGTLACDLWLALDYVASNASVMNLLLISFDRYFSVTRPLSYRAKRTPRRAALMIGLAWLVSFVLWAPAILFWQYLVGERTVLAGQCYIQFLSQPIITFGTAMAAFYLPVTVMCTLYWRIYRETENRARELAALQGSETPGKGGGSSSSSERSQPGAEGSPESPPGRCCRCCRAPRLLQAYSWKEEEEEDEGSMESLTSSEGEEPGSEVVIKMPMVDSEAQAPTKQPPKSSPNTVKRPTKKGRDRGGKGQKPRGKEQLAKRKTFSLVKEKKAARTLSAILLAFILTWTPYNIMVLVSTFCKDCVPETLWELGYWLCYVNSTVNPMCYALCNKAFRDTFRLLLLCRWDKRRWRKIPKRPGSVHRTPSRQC
# Sequence of Pyruvate kinase PKM (Homo sapiens) (P14618 whole entry, looked up): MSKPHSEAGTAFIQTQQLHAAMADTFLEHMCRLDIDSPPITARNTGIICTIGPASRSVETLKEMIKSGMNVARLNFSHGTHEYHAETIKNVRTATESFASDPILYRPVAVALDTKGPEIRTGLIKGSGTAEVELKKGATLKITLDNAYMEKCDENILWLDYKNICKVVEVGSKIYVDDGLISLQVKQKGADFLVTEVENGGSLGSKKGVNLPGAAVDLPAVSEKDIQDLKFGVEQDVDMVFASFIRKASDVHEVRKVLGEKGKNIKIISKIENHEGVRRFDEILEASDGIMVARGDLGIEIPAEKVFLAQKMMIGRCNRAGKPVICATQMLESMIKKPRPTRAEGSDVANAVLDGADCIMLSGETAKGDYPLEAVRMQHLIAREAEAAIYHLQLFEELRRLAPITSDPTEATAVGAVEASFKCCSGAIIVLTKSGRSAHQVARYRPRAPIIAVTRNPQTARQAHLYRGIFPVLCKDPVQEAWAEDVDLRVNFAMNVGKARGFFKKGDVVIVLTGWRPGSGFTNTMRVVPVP
smiles,measurement,setting,value
CCCCCCCC/C=C\CCCCCCCC(=O)NCCc1ccc(O)c(O)c1,Potency,[1],inactive
same,Potency,[2],inactive
same,Potency,[3],inactive
same,outcome,[4],inactive
NCCNS(=O)(=O)c1cccc2c(Cl)cccc12,Potency,[1],inactive
same,Potency,[2],inactive
same,Potency,[3],inactive
same,outcome,[4],inactive
N=C(N)c1ccc(OCCCCCOc2ccc(C(=N)N)cc2)cc1 (tested in a mixture with another compound),outcome,[4],inactive
Nc1ncnc2c1ncn2C1CCCC1,Potency,[2],inactive
same,Potency,[3],inactive
same,outcome,[4],inactive
S=C(S)N1CCCC1,Potency,[2],inactive
same,Potency,[3],inactive
same,outcome,[4],inactive
N#C/C(=C\c1ccc(O)c(O)c1)C(=O)NCCc1ccccc1,Potency,[3],inactive
same,outcome,[4],inactive
COC(=O)[C@H](NC(=O)c1cc(-c2ccccc2)nc2ccccc12)c1ccccc1,Potency,[5],inactive
same,Potency,[2],inactive
same,Potency,[3],inactive
same,outcome,[4],inactive
CC[C@@H]1Cc2cc(O)ccc2C2=C1c1ccc(O)cc1C[C@H]2CC,Potency,[1],12.6 µM (active)
same,Potency,[3],inactive
same,outcome,[4],inactive
CCCCOC(=O)NS(=O)(=O)c1sc(CC(C)C)cc1-c1ccc(Cn2c(CC)nc3c(C)cc(C)nc32)cc1,Potency,[2],inactive
same,Potency,[3],inactive
same,outcome,[4],inactive
COc1cc(/C=C(\C#N)C(=O)c2ccc(O)c(O)c2)cc(I)c1O,Potency,[5],inactive
same,Potency,[3],inactive
same,Potency,[6],15.8 µM (active)
N=C(N)c1ccc(N)cc1,Potency,[3],inactive
same,outcome,[4],inactive
NC(=O)CNCCC(c1ccccc1)c1ccccc1,Potency,[5],inactive
same,Potency,[3],inactive
same,outcome,[4],inactive
O=c1oc(Cl)c(Cl)c2ccccc12,Potency,[1],inactive
same,Potency,[2],inactive
same,Potency,[3],inactive
same,outcome,[4],inactive
COc1ccccc1N1CCN(CCCCNC(=O)c2ccc3ccccc3c2)CC1,Potency,[3],inactive
CCCCCCCCCCCCCCC[C@H](O)[C@H](N)CO,Potency,[7],12.6 µM (active)
same,Potency,[2],inactive
same,Potency,[3],inactive
O=c1ccc2c(OCCCCc3ccccc3)c3ccoc3cc2o1,Potency,[5],inactive
same,Potency,[3],inactive
same,outcome,[4],inactive
CN1CCN(c2nc3cc(C(F)(F)F)ccc3n3cccc23)CC1,Potency,[2],inactive
same,Potency,[3],inactive
c1ccc(CN2CCC3(CCCc4ccccc43)CC2)cc1,Potency,[5],inactive
same,Potency,[3],inactive
same,outcome,[4],inactive
NC(N)=NC(N)=Nc1cccc(Cl)c1,Potency,[2],inactive
same,Potency,[3],inactive
same,outcome,[4],inactive
Nc1ncnc2c1c(-c1ccc(Oc3ccccc3)cc1)cn2C1CCCC1,Potency,[2],inactive
same,Potency,[3],inactive
Cc1cccc(C(=O)NCN2CCN(c3ccccc3C#N)CC2)c1,Potency,[3],inactive
same,outcome,[4],inactive
